# Screen size: about 48,000 compounds; about 160 (0.33%) were called active.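 The calls were made as follows: active = survival measured by cellular ATP above 50% at 15 µg/ml in the first screen; inactive = the rest.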 The full list was thinned out, with actives kept by preference.
# Test: protection against thapsigargin ER stress killing – CSM14.1 cells, ATP luminescence, primary screen (AID 1010);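 also: cell death triggered by about 15 µM thapsigargin; ATP read 24 h after thapsigargin was added; plate controls were thapsigargin with DMSO for no effect and DMSO without thapsigargin for full effect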
# Settings: CSM14.1 thapsigargin ER stress survival, hits give high values, screened at 15 µg/mL (by protocol)
row,Compound,relative survival (cellular ATP)
1,O=C(NC(CO)(CO)CO)c1cccc(-c2ccc(O)cc2)c1,-1.2% (inactive)
2,CCCCCCCCC(=O)N/N=C/c1ccsc1C,2.5% (inactive)
3,COC(=O)C1=CNC=C(C(=O)OC)C1c1cc(C)ccc1C,10% (inactive)
4,O=C1S/C(=C/c2ccccc2F)C(=O)N1CNc1ccccc1Br,2.5% (inactive)
5,Cc1nnc(N2C(=O)c3ccc(-c4nc5ccccc5c(=O)o4)cc3C2=O)s1,5.9% (inactive)
6,O=C1C(=O)N(Cc2ccccc2)C(c2ccc(F)cc2)/C1=C(/O)c1ccccc1 (stereo not given),6.2% (inactive)
7,Cc1ccc(N2C(=O)/C(=C/c3sccc3C)SC2=S)cc1,9.2% (inactive)
8,Cc1ccc(N(Cc2c(O)ccc3ccccc23)C(=O)c2cccc([N+](=O)[O-])c2)cc1,-2.5% (inactive)
9,O=C(NCCC1=CCCCC1)c1cc(Cl)ccc1[N+](=O)[O-],5.6% (inactive)
10,CC1=C(C(=O)Nc2ccccc2)C(c2ccc3c(c2)OCO3)NC(=S)N1 (stereo not given),10.1% (inactive)
11,CC1(C)Nc2ccc(OC(=O)c3ccccc3Br)cc2-c2c1ssc2=S,-1% (inactive)
12,C/C(=N\NC(=O)c1cccc([N+](=O)[O-])c1)c1cccnc1,2.9% (inactive)
13,CN(C)c1cccc(C(=O)N2CCN(c3cccc(Cl)c3)CC2)c1,-2.8% (inactive)
14,CC1=C(C(=O)Nc2ccccc2)C(c2ccco2)N2C(=O)CSC2=N1 (stereo not given),2.3% (inactive)
15,N#Cc1ccc(/C=N/Nc2nc(-c3ccccc3)cs2)cc1,5.1% (inactive)
16,Cc1c(C(=O)Nc2ccc(NC(=O)c3ccc(C(C)(C)C)cc3)cc2)cccc1[N+](=O)[O-],0.1% (inactive)
17,C=CCc1c(C)nc(-c2ccccc2)nc1Nc1ccc(C(=O)O)cc1,0.2% (inactive)
18,NC(=O)c1c(NC(=O)c2ccc(Br)cc2)sc2c1CCCCCC2,3.1% (inactive)
19,COc1ccccc1CC(=O)Nc1ccc(F)cc1F,6.1% (inactive)
20,CCOc1ccc(-n2c(O)c(C=C3C=CC=N3)c(=O)[nH]c2=O)cc1,2.3% (inactive)
21,COc1cc(C2Nc3ccc(C(=O)c4ccccc4)cc3NC3=C2C(=O)CCC3)cc(OC)c1OC (stereo not given),-2.2% (inactive)
22,COCCCNC(=O)c1ccccc1C,0.6% (inactive)

row,Compound,relative survival (cellular ATP)
1,CCOCCOCCN1C(=O)c2ccccc2C1=O,6.5% (inactive)
2,COc1cccc(C(=O)Nc2ccccc2C(F)(F)F)c1,5.4% (inactive)
3,COc1cc(NC(=O)c2cc(Cl)c(OC)c(Cl)c2)ccc1NC(=O)c1ccco1,-1.3% (inactive)
4,COc1cc(/C=C2/NC(=S)NC2=O)ccc1OCc1ccccc1Cl,1.9% (inactive)
5,CC(=O)c1ccc(NC(=S)NC(NC(=O)N(C)C)C(Cl)(Cl)Cl)cc1 (stereo not given),-1.5% (inactive)
6,COC(=O)c1ccc(/C=C2\SC(=S)N(CCCC(=O)Nc3nccs3)C2=O)cc1,-4% (inactive)
7,CCOc1cc(OCC)cc(C(=O)Nc2cc3nn(-c4ccc(OC)cc4)nc3cc2C)c1,4.3% (inactive)
8,COc1cc2ccccc2cc1C(=O)Nc1ccccc1C,-5.9% (inactive)
9,CCCCOc1ccccc1C1Nc2ccccc2NC2=C1C(=O)CC(c1ccc(OC)c(OC)c1)C2 (stereo not given),76.5% (active)
10,O=C(NNC(=O)c1cc(NC(=O)c2ccc([N+](=O)[O-])cc2)cc(C(=O)NNC(=O)c2ccccc2)c1)c1ccccc1,10% (inactive)
11,O=C(N/C(=C/c1ccc(-c2cccc(C(F)(F)F)c2)o1)C(=O)N1CCOCC1)c1ccc(Cl)cc1,1% (inactive)
12,O=C1/C(=C/c2ccc(F)cc2)SC(=S)N1c1ccc(F)cc1,-1.4% (inactive)
13,Cc1ccc([N+](=O)[O-])cc1NC(=O)C12CC3CC(CC(C3)C1)C2,-1.4% (inactive)
14,Cc1ccc(-c2[nH]ncc2/C=N/NC(=O)c2ccc(Br)cc2)cc1,3.5% (inactive)
15,O=C(CNC(=O)C(c1ccccc1)c1ccccc1)N/N=C/c1cn[nH]c1-c1ccccc1,49.7% (inactive)
16,CCOc1cc(C=O)cc(I)c1OC(C)C,0.3% (inactive)
17,CC1=C(C#N)c2nc(N)c(C#N)c(C)c2/C1=C/c1ccc(-c2cccc(Cl)c2Cl)o1,-6.8% (inactive)
18,O=S(=O)(/N=C/c1ccccc1)c1cccs1,1.2% (inactive)
19,NC(=O)C1(N2CCCCC2)CCN(C(=S)Nc2ccc(Cl)cc2)CC1,-1.2% (inactive)
20,CSc1ccc(CN2CCN(C(=O)c3cccc(F)c3)CC2)cc1,7.7% (inactive)
21,Cn1nc(-c2ccc(Br)cc2)cc1N,-2.2% (inactive)
22,COC(=O)c1ccc(C2Nc3ccccc3NC3=C2C(=O)CC(c2ccccc2)C3)cc1 (stereo not given),3.7% (inactive)

row,Compound,relative survival (cellular ATP)
1,COc1cccc(OCCCCOc2ccccc2OC)c1,6% (inactive)
2,O=C(NC(NC(=S)N1CCOCC1)C(Cl)(Cl)Cl)c1cccc([N+](=O)[O-])c1 (stereo not given),0.9% (inactive)
3,Cc1cc(Cl)ccc1NC(=O)CCc1ccccc1,5.6% (inactive)
4,COc1ccc(NC(=O)c2cccc(N3C(=O)c4ccc(C(=O)Nc5ccc(OC)cc5)cc4C3=O)c2)cc1,0.4% (inactive)
5,O=C1CCCC2=C1C(c1ccc(Cl)cc1)Nc1ccc(C(=O)c3ccccc3)cc1N2 (stereo not given),72.5% (active)
6,COc1cc(OC)cc(C(=O)N/N=C(\C)CC(=O)Nc2ccccc2-c2ccccc2)c1,66% (active)
7,Cc1ccc(C(=O)Nc2ccc(NC(=O)c3ccccc3)cc2)cc1S(=O)(=O)N1CCOCC1,5% (inactive)
8,O=c1[nH]c(=S)n(-c2cccc(Cl)c2)c(O)c1/C=C1/C=CC=N1,8.4% (inactive)
9,COc1ccc(C2CC(=O)C3=C(C2)Nc2ccccc2NC3c2cc(F)ccc2F)cc1 (stereo not given),-0.8% (inactive)
10,O=C(Nc1cccc(Br)c1)c1ccc(N2C(=O)c3cccnc3C2=O)cc1,4.6% (inactive)
11,CCCCOC(=O)C1=C(C)NC2=C(C(=O)CC(c3ccccc3)C2)C1c1ccc(O)c([N+](=O)[O-])c1 (stereo not given),3.8% (inactive)
12,O=C(Nc1nc(-c2ccc3ccccc3c2)cs1)c1ccc(Cl)cc1[N+](=O)[O-],2% (inactive)
13,COc1ccc(/C=C2\SC(=S)N(CC(=O)OCCN(C)C)C2=O)cc1,-6.1% (inactive)
14,Cc1cc(=O)oc2cc(OCC(=O)OCc3ccccc3)ccc12,1.2% (inactive)
15,COc1ccc(N2C(=O)c3ccc(C(=O)Nc4cccc(O)c4)cc3C2=O)cc1,2% (inactive)
16,COc1cc(NC(=O)COc2ccc(Br)cc2C(C)(C)C)c(OC)cc1Cl,11.7% (inactive)
17,CCOCCOC(=O)c1ccc(NC(=O)c2ccccc2C)cc1,7.2% (inactive)
18,O=C1NC(=S)S/C1=C\c1ccccc1OS(=O)(=O)c1ccc([N+](=O)[O-])cc1,3.7% (inactive)
19,COc1cc(OC)cc(C(=O)N2CCN(C)CC2)c1,4.1% (inactive)
20,O=C1S/C(=C/c2ccc(-c3ccc(Cl)cc3Cl)o2)C(=O)N1c1ccccc1,7% (inactive)
21,COc1ccc(CN2CCN(C(=O)c3cccc(Cl)c3)CC2)cc1OC,2.9% (inactive)

# — PubChem BioAssay AID1010 (Sanford-Burnham Center for Chemical Genomics, 2008)
